MCF10A rereplic: inducers of DNA re-replication in MCF 10A breast cells; hit rate 2.9% among 350,000; MCF 10A DNA re-replication, Hoechst nuclear intensity, 48 h; AID 624296; Potency, µM (top dose mostly 46.1 µM), usual class: activators; also: nearly all actives have a fitted effect of over 50% in size
IL-1B inflam inh: blocks inflammasome-driven IL-1 beta release; activity change, % at 57.5 µM; THP-1 LPS/ATP IL-1B secretion, AlphaLISA, 16 h; active compounds read low; hit rate 4.7% among 360,000; AID 743279; in the data active = activity change below about -50%; inconclusive = mostly about -30% to -49%
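THP-1 cells pretreated 1 hr with compounds (up to 57.5 uM final), then stimulated with LPS (250 ng/mL final) plus ATP (1.25 mM final); secreted IL-1B measured by AlphaLISA after 16 hr, decreased signal indicating inhibition.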
KB-3-1 cytotox: KB-3-1 parental cell cytotoxicity; KB-3-1 viability, CellTiter-Glo ATP luminescence, 72 h; Potency, µM (highest dose often 46.1 µM), most hits filed as cytotoxic; hit rate 1.4% among 400,000; AID 1347075; also: nearly all actives have a fitted effect of over 60% in size
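Here the drug-naive KB-3-1 line serves as comparator for MDR sub-line selectivity; cells received compound titrations, 72 h at 37 °C, then CellTiter-Glo readout.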
SW480 rereplic: induces DNA re-replication in SW480 colon adenocarcinoma cells; Potency, µM (highest dose often 46.1 µM), usual class: activators; AID 624297; hit rate 1.8% among 340,000; SW480 DNA re-replication, Hoechst DNA content imaging, 48 h; also: nearly all actives have a fitted effect of over 55% in size
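Cells (250 per well) received 23 nL compound or DMSO by pin tool and were kept 48 hr at 37 C, 5% CO2. Nuclei were then stained with Hoechst for 40 min and scanned for DNA content.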
KB-V1 cytotox: kills drug-selected multidrug resistant KB-V1 cells; Potency, µM (highest dose often 46.1 µM), usual class: cytotoxic; hit rate 3.4% among 400,000; KB-V1 MDR cells viability, CellTiter-Glo, 72 h; AID 1347076; also: nearly all actives have a fitted effect of over 60% in size
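Potencies derive from concentration-effect curves fitted to normalized luminescence (CellTiter-Glo) of KB-V1 cells treated for 72 h at 37 degrees C in phenol-red-free DMEM containing 10% FBS.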
Each line names hits and unclear results; the compound was inactive in the other large screens. Shown are actives, neighbours in structure and some others; about 9.9% of the full set was active somewhere. Unless noted, calls follow the shape of the dose curve; as a rule, active = well fitted curve in the direction sought with a large enough effect; inconclusive = small, poorly fitted or top-dose-only effect, or another doubt; inactive = no such curve, though single readings can be large; an effect the other way counts as inactive or inconclusive.

Cc1ccc(S(=O)(=O)N(CCCO)CC(O)CON=C2c3ccccc3-c3ccccc32)cc1 (stereo not drawn)	MCF10A rereplic 18µM, IL-1B inflam inh inconclusive, KB-3-1 cytotox inconclusive, SW480 rereplic inconclusive, KB-V1 cytotox inconclusive
C=C1C(=O)C23CCC4C(C)(C(=O)OC)CCCC4(C)C2CCC1(O)C3 (stereo not drawn)	MCF10A rereplic 2.3µM, IL-1B inflam inh -103, KB-3-1 cytotox inconclusive, SW480 rereplic 1.2µM, KB-V1 cytotox 18µM
Cc1cnc(CN2CCc3c([nH]c4ccccc34)C2C2CCCCC2)[nH]1 (stereo not drawn)	MCF10A rereplic inconclusive, IL-1B inflam inh -78.5
COc1ccc(N2CCN(Cc3nc(N)nc(Nc4ccc(C)c(Cl)c4)n3)CC2)cc1	MCF10A rereplic inconclusive, SW480 rereplic inconclusive, KB-V1 cytotox 5.2µM
N=c1c(S(=O)(=O)c2ccc(Br)cc2)cc2c(=O)n3ccccc3nc2n1Cc1ccco1	MCF10A rereplic inconclusive, IL-1B inflam inh inconclusive
Cc1nc(SCC(=O)NNC(=O)c2cccs2)[nH]c(=O)c1C	none
Brc1ccc(-c2cn3c(n2)CCc2ccc4cccnc4c2-3)cc1	MCF10A rereplic 23µM, SW480 rereplic inconclusive, KB-V1 cytotox 16µM
CC(=O)c1cccc(NC(=O)N2C3CCCC2CC(NC(=O)C2CC2)C3)c1 (stereo not drawn)	none
CC(=O)c1ccc(Nc2ccc(-c3ccccc3F)nn2)cc1	MCF10A rereplic inconclusive, KB-3-1 cytotox inconclusive, SW480 rereplic inconclusive
Cc1cc(Cl)ccc1OCCCC(=O)N1CCCCC1	MCF10A rereplic inconclusive
Cc1cccc(NC(=O)CSCC(=O)Nc2cc(Cl)ccc2N2CCN(C)CC2)c1	IL-1B inflam inh -79
O=S(=O)(NCc1cn2ccccc2n1)c1ccccc1F	none
COc1ccc(NC(=O)c2ccc3c(c2)NC(=O)CS3)cc1S(=O)(=O)Nc1ccc(Br)cc1	none
COc1ccc(-c2noc(CSc3nnc(-c4ccncc4)n3-c3ccccc3)n2)cc1	none (no result: MCF10A rereplic, IL-1B inflam inh, SW480 rereplic)
CC1CCC(C(C)C)C(OCC(O)CNC(C)(C)C)C1 (stereo not drawn)	none
CC(C)CN(CC(C)C)C(=O)Cc1coc2ccc3ccccc3c12	MCF10A rereplic inconclusive, IL-1B inflam inh inconclusive, KB-3-1 cytotox inconclusive, KB-V1 cytotox 23µM
O=S(=O)(c1ccccc1)c1nc(Nc2cccc(O)c2)sc1Cl	KB-3-1 cytotox 16µM, SW480 rereplic inconclusive, KB-V1 cytotox inconclusive
C/C(=N/NC(=O)c1ccc(Cl)s1)c1ccc(NC(=O)COc2ccc(Cl)cc2)cc1	MCF10A rereplic inconclusive, KB-3-1 cytotox inconclusive, SW480 rereplic inconclusive, KB-V1 cytotox inconclusive
COc1ccc(/C=C2\Sc3ccc(C(=O)NC4CC4)cc3N(C)C2=O)cc1OC	MCF10A rereplic inconclusive, KB-V1 cytotox inconclusive
CN(C)c1ccc(/C=C/c2c(F)cnc3ccccc23)cc1	KB-3-1 cytotox 9.2µM, KB-V1 cytotox inconclusive (no result: MCF10A rereplic, IL-1B inflam inh, SW480 rereplic)
COc1cc2[nH]c3c(Cl)ncnc3c2cc1OC	IL-1B inflam inh -61
COc1ccc2cc3cc(C(=O)NCc4cccs4)oc3nc2c1	MCF10A rereplic inconclusive, IL-1B inflam inh -54, KB-3-1 cytotox 4.6µM, KB-V1 cytotox inconclusive
CC(C(=O)NCC(=O)Nc1ccc(F)c(F)c1F)N1CCN(c2ccc(O)cc2)CC1 (stereo not drawn)	KB-3-1 cytotox inconclusive
Cc1ccc2nc(CSc3nnc(-c4ccco4)o3)cc(=O)n2c1	none
N#CC1(NC(=O)CSc2nnc(-c3ccccc3F)o2)CCCCC1	IL-1B inflam inh inconclusive
CCNC(=S)NC1CC2CCC(C1)N2Cc1ccccc1 (stereo not drawn)	none
COc1ccc(/C=N/Nc2nonc2N)c(OC)c1	KB-3-1 cytotox inconclusive, SW480 rereplic inconclusive, KB-V1 cytotox 4.1µM
N#Cc1ccc(NS(=O)(=O)c2ccc3c(c2)CCC(=O)N3)cc1	KB-V1 cytotox inconclusive (no result: MCF10A rereplic, IL-1B inflam inh, SW480 rereplic)
COc1ccc(NC(=O)c2nnn(Cc3cccc(F)c3)c2N)c(OC)c1	MCF10A rereplic inconclusive, KB-3-1 cytotox 6.5µM

Compound activity deposited in PubChem BioAssay by National Center for Advancing Translational Sciences (NCATS).
